Test results from PubChem BioAssay AID2315 (National Center for Advancing Translational Sciences (NCATS), 2010).
In all, about 290,000 compounds went through this assay and about 27,000 (9.3%) were called active. Many of the other results were omitted from the sample, so actives are more common in it than they were. Unmarked numbers belong to inactive results. No stated cut-off is given here; in the data, active means inhibition mostly above about 28% (no sharp cut-off); inactive means mostly below about 43%.

Test: A qHTS for Small Molecule Inhibitors of Shiga Toxin; further: 0% is about no effect
Details: Vero cells, Shiga toxin protein synthesis inhibition reporter; at 38.7 µM, stronger effect = higher value

Point of comparison: `Cc1ccc(NC(=O)CSc2sc3c(O)cc(=O)[nH]c3c2C#N)cc1C`, inhibition -11.9%. Against it:
- CCN(CC)CCCNC(=S)N(CCO)Cc1cc2cc3c(cc2[nH]c1=O)OCO3 — higher, -4.73%
- COCCNc1ncnc2c1nc1n2CCCC1 — higher, -7.74%
- COc1cccc(CNC(=O)Cc2csc(Nc3nc(=S)[nH]c4ccccc34)n2)c1 — higher, 1.99%
- CCN(CC)S(=O)(=O)c1ccc2nc(COC(=O)c3n[nH]c4ccccc34)[nH]c2c1 — lower, -12.2%
- O=C(COC(=O)c1n[nH]c2ccccc12)NCc1ccccc1 — higher, -4.54%
- O=C(CC(=O)N/N=C\c1ccc(F)cc1)NCCc1ccccc1 — higher, 10.7%
- C=CCN(CC=C)C(=O)COC(=O)c1n[nH]c2ccccc12 — higher, 10.1%
- O=C(NCCCO)c1cc2c([nH]c3ccccc32)c(-c2ccc(F)cc2)n1 — higher, -5.91%
- Cc1cccc(OCC(O)Cn2c(N3CCCCC3)nc3c2c(=O)[nH]c(=O)n3C)c1 (stereo not given) — higher, 35.6%
- CCn1cc(CN2CCC(C(=O)Nc3cccc(-c4cccc(Cl)c4)c3)CC2)c(C)n1 — lower, -29.7%
- Cc1ccccc1NC(=O)Cn1cc(C(=O)C2CC2)c2ccccc21 — higher, 14.9%
- O=C(C1CCN(S(=O)(=O)c2ccc(Br)s2)CC1)N1CCN(c2ccccc2)CC1 — higher, 14.2%
- COc1cc2c(cc1OC)C(C(=O)NCc1ccco1)C1c3ccccc3CCN1C2=O (stereo not given) — lower, -23.5%
- COc1ccc(C(C)C)cc1S(=O)(=O)Nc1ncn[nH]1 — higher, -1.36%
- O=C(C1CCCN(S(=O)(=O)c2ccccc2)C1)N1CCN(c2ccc(F)cc2)CC1 (stereo not given) — higher, -6.64%
- Cc1cc(NC(=O)CCC(=O)N(CC(=O)NC2CCCC2)c2ccc(F)cc2)no1 — higher, 29.9%
- CN(CC(=O)NCCN1CCOCC1)S(=O)(=O)c1ccc(F)cc1 — higher, -3.65%
- O=C(NCCN1CCOCC1)c1c(F)c(F)c(F)c(F)c1F — higher, 33.6%
- O=[N+]([O-])C(=c1ccc2c(c1)N1C3=C(CCCC3)CC3CCCCC31N=2)[N+](=O)[O-] (stereo not given) — higher, 27.4%
- COCCCNC(=O)C1CC(=O)N(CCc2ccc(F)cc2)C1 (stereo not given) — higher, -8.38%
- CCOc1cccc(/C=N/NC(=S)NCCN2CCOCC2)c1O — higher, 22.8%
- O=C1CSC(=S)N1/N=C/c1ccc(O)c([N+](=O)[O-])c1 — higher, 34.5%
- CCN(CC)CCCNC(=O)c1c(O)c2cc(F)cc3c2n(c1=O)C(C)CC3 (stereo not given) — higher, 2.56%
- O=C(c1ccccc1)N1CCN(C(=O)c2cc3nc(-c4ccccc4)cc(C(F)(F)F)n3n2)CC1 — higher, 3.38%
- OCCNc1nc(Nc2ccc(Cl)c(Cl)c2)nc2ccccc12 — higher, 29.5%
- Cc1cc(C)nc(Nc2ncn[nH]2)n1 — higher, -5.43%
- COc1ccccc1-c1nc(SC)n[nH]1 — higher, 50.6%
- CCOc1ccc(CNC(=O)C2CCCN(c3nnc(C)c4c(C)n(-c5ccccc5)nc34)C2)cc1 (stereo not given) — higher, -7.91%
- N#CC1(NC(=O)COC(=O)CCN=C2NS(=O)(=O)c3ccccc32)CCCCC1 — higher, 12.6%
- COc1cccc(NC(=O)CN(C)C(=O)Cc2ccc(Cl)cc2Cl)c1 — higher, -4.77%
- COc1ccc(NC(=O)CN(C)C(=O)CNC(=O)C2CCCCC2)cc1 — higher, 14.6%
- CC1CCN(S(=O)(=O)c2ccc3c(c2)n(C)c(=O)n3C)CC1 — higher, -5.36%
- O=C(Nc1ccc([N+](=O)[O-])cc1)OCCc1ccccn1 — higher, 44%
- CCN(CC)CCNCC(=O)Nc1ccc(Oc2ccccc2)cc1 — higher, 3.13%
- CCOC(=O)c1ccccc1NC(=O)CC1Nc2ccccc2NC1=O (stereo not given) — higher, -1.95%
- CCOc1ccc(NC(=O)CC2NCCNC2=O)cc1 (stereo not given) — higher, 13.1%
- CCc1ccc(NC(=O)CC2C(=O)NCCN2C(=S)Nc2ccccc2)cc1 (stereo not given) — higher, 1.19%
- COC(=O)c1cc(C)sc1NC(=O)CC1Nc2ccccc2NC1=O (stereo not given) — higher, 46.2%
- CC1CCN(CCC(=O)Nc2ccccc2)CC1 — higher, -4.96%

With `O=C(NCCc1ccc(F)cc1)c1n[nH]c2ccccc12` the inhibition was 69.4% (active).
With `COc1ccc(COC(=O)c2n[nH]c3ccccc23)cc1F` the inhibition was 52.9% (active).
In the case of `COc1cccc(CNC(=O)c2n[nH]c3ccccc23)c1`, the inhibition is reported as 31.3% (active).
In the case of `Fc1ccc(-c2ccc(NCCN3CCOCC3)nn2)cc1`, the inhibition is reported as 51.7% (active).
For `CCOc1cccc(/C=N/N2C(=O)CSC2=S)c1O`, the inhibition was 38% (active).
In the case of `Cc1cc(C)nc(Nc2n[nH]c(-c3ccccc3N)n2)n1`, the inhibition is reported as 55% (active).
In the case of `CN(CC(=O)Nc1ccc(Cl)cc1)C(=O)CNC(=O)c1ccc2ccccc2c1`, the inhibition is reported as 121% (active).
For `O=C(CC1Nc2ccccc2NC1=O)Nc1ccccc1` (stereo not given), the inhibition was 38.2% (active).
With `O=C(CC1Nc2ccccc2NC1=O)Nc1ccccc1NC(=O)CC1Nc2ccccc2NC1=O` (stereo not given) the inhibition was 73.6% (active).
In the case of `O=C(CC1NCCNC1=O)Nc1ccc(Oc2ccccc2)cc1` (stereo not given), the inhibition is reported as 61.1% (active).
